# Results reported in the supplement of paper PMC10981050.
# Values joined by “and” are separate entries in the source; they are usually repeats but may differ in a detail not shown here. Equal values may be shown once. Where a name gives a salt, the structure may show the parent alone.
# Key:
# Assay in all cases: cell viability relative to vehicle control; higher = less cytotoxic
# Settings in all cases: 10 µM
# [1] = system: K562
# Procedure, shortened: (§1)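 Four leukaemia lines, as CRISPR-edited mutant clones and isogenic wild-type clones, were tested against Selleck bioactive, kinase and epigenetic probe libraries after removal of identity-inconsistent compounds. Cells were exposed to a single 10 µM dose for 48 h, and CellTiter-Glo luminescence was then read. Viability was calculated relative to the on-plate vehicle control.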
# [2] = system: MARIMO
# Procedure, shortened: as §1
# [3] = system: MOLM14
# Procedure, shortened: as §1
# [4] = system: OCI-AML2
# Procedure, shortened: as §1
SMILES,cell viability ([1]; SRSF2 genotype: SRSF2 P95H/wt),cell viability ([1]; SRSF2 genotype: SRSF2 wt/wt) [%],cell viability ([2]; SRSF2 genotype: SRSF2 P95H/wt) [%],cell viability ([2]; SRSF2 genotype: SRSF2 wt/wt) [%],cell viability ([3]; SRSF2 genotype: SRSF2 P95H/wt) [%],cell viability ([3]; SRSF2 genotype: SRSF2 wt/wt) [%],cell viability ([4]; SRSF2 genotype: P95H/wt) [%],cell viability ([4]; SRSF2 genotype: wt/wt) [%]
Cc1cc(Nc2cc(Cl)nc(Oc3ccc([N+](=O)[O-])cc3)n2)n[nH]1 [Autophinib],30.5% and 32.9%,31.3,33.4,53.3,29.9,14.5,50,47.9
CCc1cc2c(cc1CC)CC(NC[C@H](O)c1ccc(O)c3[nH]c(=O)ccc13)C2 [Indacaterol Maleate],68.6% and 83.2%,75.8,73.3,77,62,71.2,52.5,60.1
CC1=C[C@H](O)CC(C)(C)[C@H]1/C=C/C(C)=C/C=C/C(C)=C/C=C/C=C(C)/C=C/C=C(C)/C=C/C1=C(C)C[C@@H](O)CC1(C)C [lutein],99.5% and 98.9%,95.8,88.7,100,88.8,110,103,107
